Assay results taken from PubChem BioAssay (Tox21).
Results filed as inconclusive are left out. The source made the active and inactive calls. Unless noted, the call rests on the fitted dose curve.

Legend:
[1] = Nuclear factor erythroid 2-related factor 2/antioxidant responsive element (Nrf2/ARE) small molecule agonists: qHTS cell viability counter screen in human keratinocytes (AID 1919968; active means well fitted curve in the direction sought with a large enough effect in the repeat runs; an effect the other way counts as inactive or inconclusive; further: nearly all actives have a fitted effect of over 55% in size)
In short: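 Cells of the KeratinoSens line were plated at 1,500 per well and left for 5 h before compound transfer from DMSO stocks. After a 23 h incubation (37 C, 5% CO2), CellTiter-Fluor was added. Signal was taken as fluorescence intensity 1 h later.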

[2] = Nuclear factor erythroid 2-related factor 2/antioxidant responsive element (Nrf2/ARE) small molecule agonists: luciferase reporter gene qHTS assay in human keratinocytes (AID 1919969); further: nearly all actives have a fitted effect of over 35% in size
[3] = biological target: Gonadotropin-releasing hormone receptor (Homo sapiens) (UniProt P30968); assay: Human gonadotropin-releasing hormone receptor (GnRHR) small molecule agonists, calcium flux assay in GnRHR-HEK293 cells (AID 1920063); further: nearly all actives have a fitted effect of over 35% in size
Chain of Gonadotropin-releasing hormone receptor (Homo sapiens) (P30968 whole entry, looked up): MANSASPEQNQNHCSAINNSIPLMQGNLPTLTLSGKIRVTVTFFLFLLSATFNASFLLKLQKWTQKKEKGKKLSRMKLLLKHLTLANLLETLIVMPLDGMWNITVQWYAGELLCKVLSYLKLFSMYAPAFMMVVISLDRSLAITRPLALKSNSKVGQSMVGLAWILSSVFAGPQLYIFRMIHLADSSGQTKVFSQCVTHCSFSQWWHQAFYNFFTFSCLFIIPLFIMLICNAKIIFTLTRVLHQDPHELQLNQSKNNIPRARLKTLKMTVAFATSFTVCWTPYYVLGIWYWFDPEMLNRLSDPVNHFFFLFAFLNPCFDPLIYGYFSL
In short: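 Compounds dissolved in DMSO are pin-transferred onto dye-loaded GnRHR-HEK293 cells, which were seeded 18 h before at 37 C/5% CO2. Calcium signal is read as fluorescence intensity at 1 s intervals for 3 min.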

[4] = biological target: KiSS-1 receptor (Homo sapiens) (UniProt Q969F8); assay: Human kisspeptin (KISS1R) small molecule agonists, calcium flux assay in KISS1R-HEK293 cells (AID 1920064; active means well fitted curve in the direction sought with a large enough effect in the repeat runs; an effect the other way counts as inactive or inconclusive)
Chain of KiSS-1 receptor (Homo sapiens) (Q969F8 whole entry, looked up): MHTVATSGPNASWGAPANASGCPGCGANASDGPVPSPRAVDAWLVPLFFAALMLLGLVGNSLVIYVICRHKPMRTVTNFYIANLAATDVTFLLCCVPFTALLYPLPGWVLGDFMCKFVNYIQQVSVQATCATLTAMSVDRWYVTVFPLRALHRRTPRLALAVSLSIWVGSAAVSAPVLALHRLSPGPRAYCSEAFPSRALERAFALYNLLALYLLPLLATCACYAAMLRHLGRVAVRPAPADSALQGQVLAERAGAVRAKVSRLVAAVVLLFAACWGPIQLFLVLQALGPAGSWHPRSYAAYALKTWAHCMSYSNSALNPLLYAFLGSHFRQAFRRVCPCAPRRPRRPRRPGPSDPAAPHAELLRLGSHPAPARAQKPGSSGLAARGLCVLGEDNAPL
In short: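 Cell line: HEK293, stable human KISS1R. Dye loading 1 h at 37 C after 18 h culture. Read: kinetic fluorescence, 480/540 nm, 3 min at 1 s intervals.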

[5] = G protein-coupled receptor (GPCR) small molecule agonists, calcium flux assay: HEK293 wild type cell line counter screen (AID 1920065)
In short: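 Tox21 10K compounds, 15 concentrations each in triplicate, pin-transferred in DMSO onto dye-loaded cells; kinetic read at 480/540 nm for 3 min, 1 s intervals.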

[6] = p53 small molecule agonists, cell-based qHTS assay with rat liver microsomes (AID 1963578)
In short: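 Fluorescence from a beta-lactamase reporter under a p53 response element was measured after cells had been incubated 16 h at 37 C with test compound and rat liver microsomes plus NADPH (0.5 mg/mL final each).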

[7] = p53 small molecule agonists, cell-based qHTS assay with human liver microsomes: qHTS cell viability counter screen (AID 1963579); further: nearly all actives have a fitted effect of over 45% in size
In short: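 Seed p53RE-bla cells at 4,000 per well; incubate 5 h at 37 C; add compound, human liver microsomes and NADPH; incubate 16 h at 37 C; add CellTiter-Glo; after 30 min at room temperature, read luminescence.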

[8] = p53 small molecule agonists, cell-based qHTS assay with rat liver microsomes: qHTS cell viability counter screen (AID 1963580); further: nearly all actives have a fitted effect of over 45% in size
In short: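 After the beta-lactamase ratio was read, CellTiter-Glo was added to the same wells and luminescence measured at 30 min; cells had been treated 16 h at 37 C with compounds, rat liver microsomes and NADPH (0.5 mg/mL final each).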

[9] = p53 small molecule agonists, cell-based qHTS assay: qHTS cell viability counter screen (AID 1963581); further: nearly all actives have a fitted effect of over 45% in size
In short: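 ATP content measured by luminescence in HCT-116 p53RE-bla cells treated 16 h at 37 C, same wells as the reporter screen.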

[10] = p53 small molecule agonists, cell-based qHTS assay (AID 1963582; active means well fitted activation curve with a large enough effect in the signal ratio in the repeat runs, not every such curve was filed as active; the % refers to the signal ratio)
In short: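 16 h compound exposure (37 C) of p53 response element–bla cells, preceded by 5 h recovery at 37 C/5% CO2; read-out via LiveBLAzer B/G FRET substrate, 2 h RT, fluorescence intensity.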

[11] = cAMP Responsive Elements (CRE) small molecule antagonists, cell-based qHTS assay (AID 1963591; active means well fitted inhibition curve with a large enough effect in the signal ratio in the repeat runs, not every such curve was filed as active; the % refers to the signal ratio)
In short: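 First, CRE-bla HEK293T cells settled 18 h at 37 C. Next, compound and 0.25 uM final NKH477 were applied for 3 h. Last, LiveBLAzer B/G substrate was loaded for 2 h at room temperature.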

[12] = biological target: Beta-2 adrenergic receptor (Homo sapiens) (UniProt P07550); assay: Adrenergic beta2 receptor (ADRB2) small molecule antagonists, cell-based qHTS assay (AID 1963592); further: series mostly up to about 92 µM; nearly all actives have a fitted effect of over 50% in size
Chain of Beta-2 adrenergic receptor (Homo sapiens) (P07550 whole entry, looked up): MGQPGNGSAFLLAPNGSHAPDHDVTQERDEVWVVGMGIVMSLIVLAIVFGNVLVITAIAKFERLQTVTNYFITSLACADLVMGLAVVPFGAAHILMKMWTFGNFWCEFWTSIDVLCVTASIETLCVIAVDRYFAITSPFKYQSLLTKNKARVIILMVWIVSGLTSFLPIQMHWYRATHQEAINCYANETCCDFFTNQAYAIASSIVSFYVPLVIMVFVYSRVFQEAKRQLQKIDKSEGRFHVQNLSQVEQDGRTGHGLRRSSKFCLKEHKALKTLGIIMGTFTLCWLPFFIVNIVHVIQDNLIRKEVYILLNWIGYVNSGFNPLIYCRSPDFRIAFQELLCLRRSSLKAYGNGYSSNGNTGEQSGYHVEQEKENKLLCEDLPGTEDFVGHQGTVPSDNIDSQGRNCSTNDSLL
In short: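 Assay format: CHO-ADRB2 cells, 18-20hr seeding at 37C/5% CO2, then compound plus 1nM isoproterenol agonist mix for 0.5hr RT. Homogeneous time-resolved fluorescence cAMP detection after 1hr, expressed as 665/615 nm ratio.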

[13] = biological target: Beta-2 adrenergic receptor (Homo sapiens) (UniProt P07550); assay: Adrenergic beta2 receptor (ADRB2) small molecule agonists, cell-based qHTS assay (AID 1963593);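 further: CHO cells stably overexpressing human ADRB2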
In short: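 CHO cells stably over-expressing ADRB2 were plated overnight at 37C, then dosed with compounds plus a stimulation mix containing 100uM IBMX and 25uM Ro-20-1724 for 0.5hr at room temperature. cAMP was measured by HTRF competition, 1hr.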

[14] = biological target: D(2) dopamine receptor (Homo sapiens) (UniProt P14416); assay: Dopamine D2 receptor (DRD2) small molecule agonists, cell-based qHTS assay (AID 1963594); further: nearly all actives have a fitted effect of over 35% in size
Chain of D(2) dopamine receptor (Homo sapiens) (P14416 whole entry, looked up): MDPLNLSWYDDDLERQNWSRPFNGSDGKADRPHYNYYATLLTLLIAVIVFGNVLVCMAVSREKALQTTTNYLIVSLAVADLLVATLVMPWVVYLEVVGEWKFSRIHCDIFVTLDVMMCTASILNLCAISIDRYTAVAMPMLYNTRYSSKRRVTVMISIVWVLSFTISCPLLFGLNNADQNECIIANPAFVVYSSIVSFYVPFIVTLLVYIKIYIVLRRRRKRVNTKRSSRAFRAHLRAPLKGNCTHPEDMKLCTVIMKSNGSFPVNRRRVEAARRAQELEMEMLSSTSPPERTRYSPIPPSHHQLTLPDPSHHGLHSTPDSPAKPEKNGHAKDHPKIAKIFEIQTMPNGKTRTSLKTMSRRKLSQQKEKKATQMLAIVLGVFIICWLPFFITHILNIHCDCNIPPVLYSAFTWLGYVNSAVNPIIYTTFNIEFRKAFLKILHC
In short: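 HEK293 cells stably expressing human DRD2, pre-treated with PDE inhibitor Ro20-1724 (0.1 mM final) and compound 10 min at room temperature, then stimulated with NKH477 (200nM […]) for 30 min. cAMP read by HTRF (665/620 nm).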

[15] = biological target: D(2) dopamine receptor (Homo sapiens) (UniProt P14416); assay: Dopamine D2 receptor (DRD2) small molecule antagonists, cell-based qHTS assay (AID 1963595; active means well fitted inhibition curve with a large enough effect in the signal ratio in the repeat runs, with a control signal flat; the % refers to the signal ratio)
In short: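 Stable D2 receptor HEK293 line, 24 h after seeding. Compound preincubated 10 min, then quinpirole (12 nM) with forskolin analogue NKH477 (200 nM), 30 min, room temperature. Detection by time-resolved FRET of cAMP.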

[16] = biological target: 5-hydroxytryptamine receptor 2A (Homo sapiens) (UniProt P28223); assay: 5-hydroxytryptamine receptor 2A (HTR2A) small molecule antagonists, cell-based qHTS assay (AID 1963586); further: nearly all actives have a fitted effect of over 45% in size
Chain of 5-hydroxytryptamine receptor 2A (Homo sapiens) (P28223 whole entry, looked up): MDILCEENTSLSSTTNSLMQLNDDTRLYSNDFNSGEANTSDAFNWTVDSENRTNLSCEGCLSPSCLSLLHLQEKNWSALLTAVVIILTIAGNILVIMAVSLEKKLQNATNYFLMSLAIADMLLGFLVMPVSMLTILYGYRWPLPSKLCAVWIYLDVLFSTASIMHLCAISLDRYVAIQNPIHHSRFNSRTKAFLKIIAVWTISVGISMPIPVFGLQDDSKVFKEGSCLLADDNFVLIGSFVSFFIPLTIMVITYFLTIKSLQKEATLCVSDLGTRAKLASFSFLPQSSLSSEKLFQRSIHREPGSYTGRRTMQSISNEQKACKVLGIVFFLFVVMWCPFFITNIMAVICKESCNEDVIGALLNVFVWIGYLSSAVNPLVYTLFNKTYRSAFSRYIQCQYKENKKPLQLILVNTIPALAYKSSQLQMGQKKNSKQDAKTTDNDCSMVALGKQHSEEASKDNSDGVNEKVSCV
In short: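 CHO cells stably expressing human HTR2A were plated for 18 h at 37 C, then loaded with calcium dye for 1 h. Compounds were preincubated 5 min at room temperature before DOI (4 nM solution) was added. Kinetic fluorescence was read for 3 min.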

[17] = biological target: 5-hydroxytryptamine receptor 2A (Homo sapiens) (UniProt P28223); assay: 5-hydroxytryptamine receptor 2A (HTR2A) small molecule agonists, cell-based qHTS assay (AID 1963587); further: nearly all actives have a fitted effect of over 30% in size
In short: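 CHO cells stably expressing human HTR2A, plated 18 h, loaded with calcium dye 1 h at 37 C. Agonist mode: compounds added and intracellular calcium fluorescence recorded kinetically for 2 min at 1 sec intervals.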

[18] = biological target: Muscarinic acetylcholine receptor M1 (Homo sapiens) (UniProt P11229); assay: Cholinergic receptor muscarinic 1 (CHRM1) small molecule antagonists, cell-based qHTS assay (AID 1963588); further: nearly all actives have a fitted effect of over 40% in size
Chain of Muscarinic acetylcholine receptor M1 (Homo sapiens) (P11229 whole entry, looked up): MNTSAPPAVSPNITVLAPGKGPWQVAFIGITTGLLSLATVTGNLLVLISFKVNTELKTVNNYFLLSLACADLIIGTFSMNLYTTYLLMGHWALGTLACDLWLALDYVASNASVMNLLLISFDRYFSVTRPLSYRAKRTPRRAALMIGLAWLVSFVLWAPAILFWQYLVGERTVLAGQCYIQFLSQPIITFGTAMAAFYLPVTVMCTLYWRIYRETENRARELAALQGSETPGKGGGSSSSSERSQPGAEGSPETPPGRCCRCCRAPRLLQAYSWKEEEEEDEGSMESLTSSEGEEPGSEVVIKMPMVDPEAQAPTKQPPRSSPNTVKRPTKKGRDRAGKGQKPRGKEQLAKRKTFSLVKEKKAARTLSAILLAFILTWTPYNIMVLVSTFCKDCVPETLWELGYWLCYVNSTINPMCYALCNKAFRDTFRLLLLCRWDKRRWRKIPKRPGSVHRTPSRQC
In short: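 Compounds were tested at 15 concentrations in three independent runs. Dye-loaded CHRM1-CHO cells were exposed 5 min at room temperature before stimulation by acetylcholine added at 50nM. Intracellular calcium was read kinetically on FDSS for 3 min.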

[19] = biological target: Muscarinic acetylcholine receptor M1 (Homo sapiens) (UniProt P11229); assay: Cholinergic receptor muscarinic 1 (CHRM1) small molecule agonists, cell-based qHTS assay (AID 1963589); further: nearly all actives have a fitted effect of over 35% in size
In short: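 Homogeneous fluorescence calcium flux, agonist mode. Human M1-expressing CHO cells; compound dosed at 15 concentrations, three independent runs; signal sampled every 1 sec.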

[20] = cAMP Responsive Elements (CRE) small molecule agonists, cell-based qHTS assay (AID 1963590)
In short: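 HEK 293T cells stably bearing CRE-bla were plated at 2,000 cells per well and rested 18 h. Compounds, positive controls or DMSO were added for 3 h at 37 C. LiveBLAzer B/G substrate was then loaded for 2 h at room temperature.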

Measured: Potency

CN(N=O)C(=O)N[C@@H]1[C@@H](O)[C@H](O)[C@@H](CO)O[C@@H]1O
not listed: [16] | [17] | [18] | [19] | [20]
inactive: all other assays above

O=C(O)Cc1cccc2ccccc12
inactive: all assays above

COc1ccc(CCC(C)=O)cc1
inactive: all assays above

CC(CCO)CC(C)(C)C (configuration not stated)
not listed: [6] | [9] | [13]
inactive: all other assays above

COCC(C)N (configuration not stated)
not listed: [16] | [20]
inactive: all other assays above

Nc1ccc(O)c(C(=O)O)c1
not listed: [11] | [13]
inactive: all other assays above

CC(=O)OC[C@H]1O[C@@](COC(C)=O)(O[C@H]2O[C@H](COC(C)=O)[C@@H](OC(C)=O)[C@H](OC(C)=O)[C@H]2OC(C)=O)[C@@H](OC(C)=O)[C@@H]1OC(C)=O
not listed: [13]
inactive: all other assays above
